VCAM1 pot = TNF alpha stimulated VCAM1 expression potentiation. activation, % at 2 µM. AID 808. 93,000 tested, 0.19% active. HUVEC TNFa-stimulated VCAM-1 immunofluorescence, high-content imaging; scaled per plate to unstimulated/TNFa-only wells;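 active = activation above the screen mean plus 3 SD, with well images confirming the hit on visual review, cut at about 28% in these data, passing the limit was not always enough; inconclusive = activation above that limit but images do not confirm it; inactive = activation not above that limit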;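 note: signal is the number of cytoplasmic VCAM-1 stained grains per positive cell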
VCAM1 pot conf = potentiators of TNFa-induced VCAM1 expression, confirmation, imaging, HUVEC, triplicate retest; shares compounds with VCAM1 pot; HUVEC TNFa-stimulated VCAM-1 immunofluorescence imaging; activation, % at 2 µM; 230 tested, under 10 active;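 active = activation above 30% in triplicate retests at 2 µM, then confirmed by visual review of the well images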
A number is an active result; 0 = inactive; ? = inconclusive. Only a selection was taken, and hits are over-represented in it overall.

SMILES | VCAM1 pot | others
CC1=CN2C(=NC(=O)CC2(C)C(=O)N(CC(=O)NC2CCCC2)c2ccccc2C)C=C1 (stereo not drawn) | 0
COc1ccc(-n2nnnc2SCC(=O)c2cc3ccccc3o2)cc1 | 0
NC(=O)c1c(NC(NC(=O)c2ccco2)(C(F)(F)F)C(F)(F)F)sc2c1CCCC2 | 0
O=c1[nH]c2cc3c(cc2cc1C(c1nnnn1C1CCCCC1)N1CCSCC1)OCCO3 (stereo not drawn) | 0
COC(=O)c1nn(-c2cccc(C(F)(F)F)c2)c(=O)cc1Sc1ccccn1 | 0
CCN(CC)c1ccc2c(c1)OC(N)=C(C#N)C2c1cccnc1 (stereo not drawn) | 0
NC(=O)c1cccc(S(=O)(=O)N2CC(c3ccccc3)CC2=O)c1 (stereo not drawn) | 0
Cc1ccc(C2/C(=C(/O)c3ccc(OC(C)C)cc3)C(=O)C(=O)N2CCN2CCOCC2)cc1 (stereo not drawn) | 0
O=Nc1c(O)n(Cc2ccc(Cl)cc2Cl)c2ccccc12 | 0
CC(OC1=CC(=O)CCC1)C(=O)c1ccccc1 (stereo not drawn) | 0
Cc1n[nH]c(=S)c2nn(-c3ccccc3F)c(C)c12 | 55.2 | VCAM1 pot conf=0
Cc1cc(C)c2c(n1)sc1c(N3CCN(CCO)CC3)ncnc12 | ? | VCAM1 pot conf=0
Cc1nc2ccccc2n1CC(O)COC1CCCCC1 (stereo not drawn) | 0
Cc1ccc(NC(=O)/C(C#N)=C/c2ccc(C)s2)c(C)c1 | 0
Cc1cc(N2C(=O)C(=O)/C(=C(/O)c3ccc(F)cc3)C2c2ccc(F)cc2)no1 (stereo not drawn) | 0
COc1cc(OC)cc(-c2nnc(SCC(=O)N3c4ccccc4Sc4ccccc43)o2)c1 | 0
CC1CN(S(=O)(=O)c2ccc(Cl)c(C(F)(F)F)c2)CC(C)O1 (stereo not drawn) | 0
CCCCOCCCNC(=O)c1cccs1 | 0
CNc1nc(SCc2ccccc2)nc(N2CCOCC2)n1 | 0
O=C(O)C1CC=CCC1C(=O)N1CCCC1 (stereo not drawn) | 0
O=C(c1ccccc1-c1nc(-c2ccc(Cl)cc2)no1)N1CCCC1 | 0
O=[N+]([O-])c1ccc(NCCNc2ccc(Cl)nn2)cc1 | 0
CN(Cc1ccccc1)S(=O)(=O)c1ccc(NC(=S)NC(=O)C2CCCC2)cc1 | 0
CC(C)(C)NC(=O)Cn1c(SCC(N)=O)nc2ccccc21 | 0
CS(=O)(=O)N(Cc1ccco1)CC(O)Cn1cc(C=O)c2ccccc21 (stereo not drawn) | 0
SMILES | VCAM1 pot | others
CCCOC(=O)C1C2C=C[C@]3(CN(CCc4ccccc4)C(=O)[C@H]13)O2 (stereo partly drawn) | 0
CC(C)(C)C(=O)NC(NC(=S)Nc1sc2c(c1C#N)CCCC2)C(Cl)(Cl)Cl (stereo not drawn) | 0
N#Cc1cc2c(=O)n3ccccc3nc2n(CC2CCCO2)c1=N (stereo not drawn) | 47.0
COC(=O)c1sccc1NC(=O)c1ccc(Br)s1 | 0
O=S(=O)(Nc1cc(Cl)ccc1N1CCCCC1)c1cccs1 | 0
CC(C)(C)n1[nH]c2c3c(ccc2c1=O)C(=O)c1ccccc1C3=O | 37.0 | VCAM1 pot conf=0
CCOC(=O)C(C)n1cnc2c(cnn2-c2ccc(Cl)cc2)c1=O (stereo not drawn) | 0
Cc1ccc(NC(=O)CC2COc3ccccc3O2)cc1 (stereo not drawn) | 0
O=C(c1ccc2c(c1)[nH]c(=S)n1c3ccccc3nc21)N1CCN(c2ncccn2)CC1 | 0
CCCN1C2=C(C(=O)CCC2)C(c2ccc(F)cc2)C2=C1c1ccccc1C2=O (stereo not drawn) | 0
O=S(=O)(NCCc1ccncc1)c1cc(Br)ccc1F | 0
COc1cc(NC(=O)NS(=O)(=O)c2ccc(C)cc2)cc(OC)c1 | 60 | VCAM1 pot conf=0
CCN(C(=O)CSc1nc2ccccc2n1CCc1ccccc1)C1CCS(=O)(=O)C1 (stereo not drawn) | 0
CCCn1c(SCC(=O)Nc2sc(C)c(C)c2C(=O)OCC)nc2c1c(=O)n(C)c(=O)n2C | 31 | VCAM1 pot conf=0
Cc1nc(CS(=O)c2ccccc2)cc(N2CCOCC2)n1 (stereo not drawn) | 0
COc1ccc(C(=O)N2CCN(S(=O)(=O)c3ccccc3)CC2)c(OC)c1 | 0
CC1CCc2nn(CC(=O)Nc3c(F)cc(F)cc3Br)cc2C1 (stereo not drawn) | 0
COc1cc(OC)cc(C(=O)N2CCN(C(=O)c3ccc(OC)c(OC)c3)CC2)c1 | 0
N#CC1=C(N)Oc2n[nH]c(-c3ccccc3)c2C1c1cccnc1 (stereo not drawn) | 94 | VCAM1 pot conf=0
Cc1nonc1NC(=O)c1ccc(Cl)c(S(=O)(=O)N2CCCCC2)c1 | 0
Cc1nnc(NC(=O)c2cccc(F)c2)s1 | 0
CNC(=S)N1N=C(c2ccc(Br)cc2)CC1c1ccc(Br)cc1 (stereo not drawn) | 69.0 | VCAM1 pot conf=0
COCCCn1c(SCC(=O)NCc2ccccc2)nc2ccccc2c1=O | 0
CC1(C)Cc2c(sc(NC(=O)c3ccc(Br)o3)c2C#N)CO1 | 0
CCCC(C)NC(=O)c1cc(Cl)ccc1OC (stereo not drawn) | 0
SMILES | VCAM1 pot | others
O=C(CC1NC2CCCCC2NC1=O)Nc1cccc(C(F)(F)F)c1 (stereo not drawn) | 0
CCc1nc(SCC(=O)N2c3ccccc3CC2C)c2c(C)c(C)sc2n1 (stereo not drawn) | 0
CCC1CCCCN1C(=O)CSc1nnc(-c2ccc3c(c2)OCCO3)o1 (stereo not drawn) | 0
O=C(COc1ccccc1)Nc1ccc(OC(F)(F)C(F)F)c(NC(=O)COc2ccccc2)c1 | 0
O=C(/C=C(\c1ccc(Cl)cc1)n1cncn1)c1ccc(Cl)cc1 | 0
O=C(c1cnn2c(C(F)(F)F)cc(-c3cccs3)nc12)N1CCN(C(c2ccccc2)c2ccccc2)CC1 | 0
CCCCOC(=O)Nc1nc(CC(=O)OCC)cs1 | ? | VCAM1 pot conf=0
CCN(C(=O)c1cc2cccc(OC)c2oc1=O)C1CCCCC1 | 0
COc1ccccc1CN(Cc1ccco1)S(=O)(=O)c1ccc(-n2cnnn2)c(OC)c1 | 43.0 | VCAM1 pot conf=0
CN(C)C(=O)Cn1c(SCC(=O)NC2CCCCC2)nc2ccccc21 | 0
C=CCn1c(SC(C)C(=O)NC2(C#N)CCCCC2)nnc1-c1ccc(OC)cc1 (stereo not drawn) | 0
Cc1sc2nc(SCc3nc(-c4cccs4)no3)n(-c3ccccc3)c(=O)c2c1C | 0
COc1ccc(-c2nc(C#N)c(NCc3cccnc3)o2)cc1OC | 0
